Assay results published in the supplement of paper PMC11732987, “Enantioselective OTUD7B fragment discovery through chemoproteomics screening and high-throughput optimisation” (Communications Chemistry, 2025).

Experiments:
Assay in all cases: log2 ratio of Biotin-Ahx-Ub-VS probe labelling (fragment/DMSO); higher = less target engagement (more negative = stronger competition), active = hit call of the paper (q ≤ 0.05, log2 ratio ≤ -1)
Conditions in all cases: compound concentration: 200 uM; treatment time: 3 h
USP19 = biological target: T1, USP19 (UniProt O94966)
T1 sequence (whole entry): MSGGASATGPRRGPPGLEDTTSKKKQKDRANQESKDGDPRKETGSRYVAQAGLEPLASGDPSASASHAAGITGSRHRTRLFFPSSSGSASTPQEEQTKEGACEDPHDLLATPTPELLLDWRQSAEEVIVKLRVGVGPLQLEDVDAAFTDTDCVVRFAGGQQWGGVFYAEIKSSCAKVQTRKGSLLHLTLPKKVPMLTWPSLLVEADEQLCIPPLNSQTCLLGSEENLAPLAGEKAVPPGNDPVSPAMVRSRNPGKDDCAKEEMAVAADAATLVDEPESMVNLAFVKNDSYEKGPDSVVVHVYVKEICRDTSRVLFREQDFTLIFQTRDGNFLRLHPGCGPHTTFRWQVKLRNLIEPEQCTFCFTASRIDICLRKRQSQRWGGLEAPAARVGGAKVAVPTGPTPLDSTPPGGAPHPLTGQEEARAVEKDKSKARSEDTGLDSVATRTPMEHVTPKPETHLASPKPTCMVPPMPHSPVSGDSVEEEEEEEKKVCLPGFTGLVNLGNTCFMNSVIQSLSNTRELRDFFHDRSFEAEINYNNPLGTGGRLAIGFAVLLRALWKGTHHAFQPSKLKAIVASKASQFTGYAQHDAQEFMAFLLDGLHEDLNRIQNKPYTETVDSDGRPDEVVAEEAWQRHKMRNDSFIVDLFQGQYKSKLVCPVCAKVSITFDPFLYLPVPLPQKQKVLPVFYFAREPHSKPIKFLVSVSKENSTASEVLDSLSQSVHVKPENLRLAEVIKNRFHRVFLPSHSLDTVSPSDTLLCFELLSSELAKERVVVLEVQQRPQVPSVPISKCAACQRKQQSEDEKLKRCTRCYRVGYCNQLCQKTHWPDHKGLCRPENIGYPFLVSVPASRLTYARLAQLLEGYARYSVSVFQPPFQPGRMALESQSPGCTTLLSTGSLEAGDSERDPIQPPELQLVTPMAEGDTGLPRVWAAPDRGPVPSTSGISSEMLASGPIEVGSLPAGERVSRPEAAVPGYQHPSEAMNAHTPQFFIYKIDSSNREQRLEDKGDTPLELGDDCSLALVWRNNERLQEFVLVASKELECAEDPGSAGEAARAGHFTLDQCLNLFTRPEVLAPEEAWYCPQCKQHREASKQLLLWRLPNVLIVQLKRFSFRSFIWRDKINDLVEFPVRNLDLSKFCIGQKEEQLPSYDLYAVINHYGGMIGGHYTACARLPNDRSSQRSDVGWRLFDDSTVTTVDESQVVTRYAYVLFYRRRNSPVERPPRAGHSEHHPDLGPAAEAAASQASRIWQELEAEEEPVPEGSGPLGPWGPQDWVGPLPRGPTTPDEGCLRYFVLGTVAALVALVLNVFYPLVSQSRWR
Procedure, shortened: (§1)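 Fragment (200 µM) or vehicle was incubated for 3 h with triplicate HEK293T lysate samples of 495 µg, which were then treated with Biotin-Ahx-Ub-VS at 0.5 µM final for 1 h. Labelled DUBs were enriched on NeutrAvidin, digested with LysC and trypsin, and analysed by diaPASEF LC-MS/MS. Values are average log2 fragment/vehicle ratios from an unpaired t-test on global-median-normalised Spectronaut label-free quantities, using proteins with ≥2 unique peptides.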

USP24 = USP24 (UniProt Q9UPU5)
USP24, sequence (Q9UPU5 whole entry): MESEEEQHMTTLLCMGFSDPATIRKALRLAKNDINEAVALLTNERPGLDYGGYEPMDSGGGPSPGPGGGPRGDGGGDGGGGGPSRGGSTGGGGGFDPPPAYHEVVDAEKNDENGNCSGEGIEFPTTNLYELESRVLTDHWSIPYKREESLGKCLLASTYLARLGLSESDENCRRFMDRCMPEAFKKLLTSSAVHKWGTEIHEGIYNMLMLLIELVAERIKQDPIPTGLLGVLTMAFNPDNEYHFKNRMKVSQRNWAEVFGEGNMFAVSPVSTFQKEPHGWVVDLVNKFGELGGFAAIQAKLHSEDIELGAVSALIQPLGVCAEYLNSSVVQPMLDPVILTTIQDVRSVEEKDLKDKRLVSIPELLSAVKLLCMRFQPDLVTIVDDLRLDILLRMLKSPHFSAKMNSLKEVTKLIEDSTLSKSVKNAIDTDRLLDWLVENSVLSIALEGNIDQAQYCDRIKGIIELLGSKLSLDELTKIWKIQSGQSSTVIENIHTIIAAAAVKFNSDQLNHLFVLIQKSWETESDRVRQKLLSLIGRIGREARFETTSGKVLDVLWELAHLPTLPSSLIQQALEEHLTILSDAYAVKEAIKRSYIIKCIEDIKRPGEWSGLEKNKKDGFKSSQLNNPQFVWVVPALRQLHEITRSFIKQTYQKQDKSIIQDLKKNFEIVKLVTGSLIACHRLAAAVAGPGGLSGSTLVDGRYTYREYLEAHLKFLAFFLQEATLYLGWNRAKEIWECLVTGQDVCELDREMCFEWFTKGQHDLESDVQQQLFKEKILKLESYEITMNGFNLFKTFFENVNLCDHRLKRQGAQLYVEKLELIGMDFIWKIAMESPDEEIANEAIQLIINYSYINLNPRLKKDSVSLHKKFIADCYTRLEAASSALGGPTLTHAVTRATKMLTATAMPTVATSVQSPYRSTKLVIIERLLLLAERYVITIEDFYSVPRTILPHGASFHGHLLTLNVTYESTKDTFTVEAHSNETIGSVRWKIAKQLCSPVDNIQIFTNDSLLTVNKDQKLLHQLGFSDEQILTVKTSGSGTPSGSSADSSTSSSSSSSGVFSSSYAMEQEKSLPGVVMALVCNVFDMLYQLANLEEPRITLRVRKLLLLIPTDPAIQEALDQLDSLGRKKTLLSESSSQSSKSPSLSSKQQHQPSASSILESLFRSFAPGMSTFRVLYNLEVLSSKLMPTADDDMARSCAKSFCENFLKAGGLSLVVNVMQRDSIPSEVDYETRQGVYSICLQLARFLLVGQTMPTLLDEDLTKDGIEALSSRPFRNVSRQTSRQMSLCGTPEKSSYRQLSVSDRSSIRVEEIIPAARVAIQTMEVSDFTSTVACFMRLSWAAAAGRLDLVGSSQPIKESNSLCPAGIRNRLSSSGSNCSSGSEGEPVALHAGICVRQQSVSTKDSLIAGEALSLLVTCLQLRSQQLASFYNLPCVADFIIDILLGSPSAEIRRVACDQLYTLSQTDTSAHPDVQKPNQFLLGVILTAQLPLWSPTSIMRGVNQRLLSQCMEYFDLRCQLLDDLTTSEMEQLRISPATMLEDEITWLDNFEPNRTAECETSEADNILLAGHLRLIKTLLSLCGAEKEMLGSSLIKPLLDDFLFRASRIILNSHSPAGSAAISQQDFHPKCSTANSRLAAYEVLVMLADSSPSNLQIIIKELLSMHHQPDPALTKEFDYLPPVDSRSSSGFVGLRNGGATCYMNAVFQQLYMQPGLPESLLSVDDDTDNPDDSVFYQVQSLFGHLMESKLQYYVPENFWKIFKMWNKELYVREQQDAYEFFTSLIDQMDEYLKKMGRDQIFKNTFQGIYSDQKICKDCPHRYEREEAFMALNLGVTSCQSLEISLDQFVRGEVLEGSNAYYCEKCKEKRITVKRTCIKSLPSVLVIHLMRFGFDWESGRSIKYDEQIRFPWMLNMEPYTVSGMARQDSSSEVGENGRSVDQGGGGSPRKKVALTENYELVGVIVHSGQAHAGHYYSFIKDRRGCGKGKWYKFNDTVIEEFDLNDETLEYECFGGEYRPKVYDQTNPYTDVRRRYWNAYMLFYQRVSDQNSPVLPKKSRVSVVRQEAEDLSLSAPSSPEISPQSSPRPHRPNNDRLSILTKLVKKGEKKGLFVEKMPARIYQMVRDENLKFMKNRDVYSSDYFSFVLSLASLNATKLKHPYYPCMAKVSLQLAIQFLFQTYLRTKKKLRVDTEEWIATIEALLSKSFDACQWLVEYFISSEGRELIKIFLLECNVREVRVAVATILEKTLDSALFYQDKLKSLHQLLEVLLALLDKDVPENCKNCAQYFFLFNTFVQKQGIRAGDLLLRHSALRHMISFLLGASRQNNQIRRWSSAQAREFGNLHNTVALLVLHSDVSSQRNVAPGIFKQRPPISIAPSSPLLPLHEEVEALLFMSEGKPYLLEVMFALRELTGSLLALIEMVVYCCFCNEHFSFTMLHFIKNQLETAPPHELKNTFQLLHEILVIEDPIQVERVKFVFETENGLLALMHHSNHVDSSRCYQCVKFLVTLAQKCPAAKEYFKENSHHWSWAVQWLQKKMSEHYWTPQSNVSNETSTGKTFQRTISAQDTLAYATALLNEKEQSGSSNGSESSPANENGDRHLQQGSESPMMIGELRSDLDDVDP
Procedure, shortened: as §1

USP25 = biological target: T2, USP25 (UniProt Q9UHP3)
T2 sequence (whole entry): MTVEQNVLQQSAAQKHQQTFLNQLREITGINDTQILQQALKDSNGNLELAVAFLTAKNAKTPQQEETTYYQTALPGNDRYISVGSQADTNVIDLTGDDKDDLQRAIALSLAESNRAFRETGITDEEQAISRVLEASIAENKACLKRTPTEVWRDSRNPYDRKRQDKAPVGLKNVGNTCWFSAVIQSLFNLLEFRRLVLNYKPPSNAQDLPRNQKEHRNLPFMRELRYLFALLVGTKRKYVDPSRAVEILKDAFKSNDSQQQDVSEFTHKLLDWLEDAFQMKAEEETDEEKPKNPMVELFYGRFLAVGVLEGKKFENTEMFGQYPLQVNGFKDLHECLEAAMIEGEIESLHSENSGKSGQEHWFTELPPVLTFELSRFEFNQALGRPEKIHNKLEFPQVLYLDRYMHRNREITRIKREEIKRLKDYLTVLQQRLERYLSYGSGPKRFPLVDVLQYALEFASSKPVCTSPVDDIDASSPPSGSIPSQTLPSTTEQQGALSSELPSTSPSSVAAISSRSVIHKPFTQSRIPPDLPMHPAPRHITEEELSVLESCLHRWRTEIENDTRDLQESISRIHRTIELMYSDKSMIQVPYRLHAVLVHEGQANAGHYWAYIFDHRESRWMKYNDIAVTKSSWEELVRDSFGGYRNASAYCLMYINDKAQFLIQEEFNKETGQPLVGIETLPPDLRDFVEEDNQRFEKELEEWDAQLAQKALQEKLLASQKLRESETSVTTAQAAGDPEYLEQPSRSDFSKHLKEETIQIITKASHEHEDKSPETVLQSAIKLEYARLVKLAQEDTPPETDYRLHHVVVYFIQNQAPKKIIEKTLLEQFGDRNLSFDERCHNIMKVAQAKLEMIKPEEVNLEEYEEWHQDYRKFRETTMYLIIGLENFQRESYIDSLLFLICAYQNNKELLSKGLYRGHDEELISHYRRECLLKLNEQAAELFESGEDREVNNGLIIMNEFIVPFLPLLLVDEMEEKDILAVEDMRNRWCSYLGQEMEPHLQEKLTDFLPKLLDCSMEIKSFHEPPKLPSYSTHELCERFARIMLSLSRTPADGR
Procedure, shortened: as §1

USP28 = biological target: T3, USP28 (UniProt Q96RU2)
T3 sequence (whole entry): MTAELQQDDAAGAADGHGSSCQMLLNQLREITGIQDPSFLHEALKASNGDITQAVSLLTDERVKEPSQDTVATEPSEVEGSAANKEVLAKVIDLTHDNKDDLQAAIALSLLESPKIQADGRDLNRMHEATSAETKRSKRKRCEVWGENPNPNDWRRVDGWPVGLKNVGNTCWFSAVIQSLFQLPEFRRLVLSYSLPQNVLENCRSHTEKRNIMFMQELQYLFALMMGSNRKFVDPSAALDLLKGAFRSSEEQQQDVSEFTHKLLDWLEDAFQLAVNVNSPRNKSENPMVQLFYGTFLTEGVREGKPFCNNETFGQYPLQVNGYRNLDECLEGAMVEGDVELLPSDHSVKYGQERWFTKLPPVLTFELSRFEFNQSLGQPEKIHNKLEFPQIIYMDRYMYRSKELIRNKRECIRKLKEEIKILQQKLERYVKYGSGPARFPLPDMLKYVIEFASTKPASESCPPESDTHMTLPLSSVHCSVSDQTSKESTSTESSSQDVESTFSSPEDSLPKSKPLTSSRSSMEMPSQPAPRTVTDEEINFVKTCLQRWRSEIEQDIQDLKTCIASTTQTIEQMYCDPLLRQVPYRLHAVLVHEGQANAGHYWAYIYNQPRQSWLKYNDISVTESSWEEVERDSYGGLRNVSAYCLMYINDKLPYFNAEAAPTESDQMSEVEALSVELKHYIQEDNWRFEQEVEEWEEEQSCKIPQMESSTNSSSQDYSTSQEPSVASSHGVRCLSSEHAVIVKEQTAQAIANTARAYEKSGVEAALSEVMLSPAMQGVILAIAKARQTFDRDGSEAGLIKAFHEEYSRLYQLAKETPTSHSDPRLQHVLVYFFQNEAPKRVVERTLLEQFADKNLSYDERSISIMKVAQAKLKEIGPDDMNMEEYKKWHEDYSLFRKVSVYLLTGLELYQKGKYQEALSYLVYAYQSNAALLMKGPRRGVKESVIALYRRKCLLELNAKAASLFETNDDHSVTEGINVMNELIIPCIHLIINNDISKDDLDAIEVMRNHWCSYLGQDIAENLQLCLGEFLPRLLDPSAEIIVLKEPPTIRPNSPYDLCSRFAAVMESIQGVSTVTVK
Procedure, shortened: as §1

Measured: log2 ratio of Biotin-Ahx-Ub-VS probe labelling

Cl.Cn1nccc1C(NC(=O)CCl)c1ccccc1 (centres undefined)
inactive: USP19 -0.0802 | USP24 -0.00471 | USP25 -0.455 | USP28 -0.472
